Hit rate of the full screen: of about 330,000 compounds, about 7,300 (2.2%) were called active.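 The calls were made as follows: active = inhibition of at least 40%; inactive = the rest.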 For the sample, actives were picked, then their nearest neighbours and some compounds at random.

The test in a line: growth inhibition of tim10-1 ts yeast – luminescence, uHTS, primary screen (AID 463190).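 Also: mutant grown at 25 °C; 0% = DMSO wells with yeast and 100% = wells holding no yeast.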 The conditions noted are these: S. cerevisiae tim10-1 ts strain growth, BacTiter-Glo, 24 h; at 20 µM; stronger effect = higher value.
Broadly, the inhibition is the drop in the measured response relative to a control, in per cent. `CC(C)(C)c1ccc(C(=O)NCc2ccco2)cc1`: the inhibition was 15.4% (inactive). Regarding `CCCC1CCC(=NNC(=S)NCCc2ccccc2)CC1` (stereo not drawn), the inhibition was -25.5% (inactive). With `CCOc1ccccc1N(CC(=O)NC1CCCCC1)C(=O)CCCC(=O)Nc1ccccn1` the figure was 10.6% (inactive).

For `CN1CCC(CN)(N2CCN(c3ccccc3)CC2)CC1`, the inhibition is 16.4% (inactive). As to `C=CCn1c(SCc2c(C)noc2C)nc2sc3c(c2c1=O)CCC(C)C3` (stereo not drawn), the inhibition was -4.33% (inactive). Take `Cc1cccc([C@@H]2[C@@H]3C(=O)N(C)C(=O)[C@@H]3[C@@H]3C(=O)Nc4ccccc4C(=O)N23)c1`: the inhibition was 5.99% (inactive).

For `Cc1ccc2nc(N3CCN(C(=O)c4ccco4)CC3)sc2c1`, the inhibition is 6.64% (inactive).

Take `COC(=O)c1c(-c2cccs2)csc1NC(=O)CSc1ncnc2sc(C)c(C)c12`: the inhibition is 17.6% (inactive). With `Cc1ccc(C)c(N2CCN(S(=O)(=O)c3ccc4c(c3)oc(=O)n4C)CC2)c1` the figure was 27.4% (inactive); with `Cc1cc(C)nc(S/C=C/C(=O)c2ccccc2)n1`, 62.9% (active).

As to `N#Cc1ccc(CSc2nnc3ccccn23)cc1`, the inhibition was 21.5% (inactive). With `COc1cc(N2C(=O)CC3(CCCC3)CC2=O)cc(OC)c1OC`, the inhibition is 11.2% (inactive). With `COc1cc(NC(=O)C2CCN(c3cnccn3)CC2)cc(OC)c1` the figure was 18.5% (inactive); with `COc1ccccc1CNC(=O)c1ccc(SC)cc1OC`, 41.4% (active).

`O=C(NCc1ccco1)C1(c2ccc(Cl)cc2)CCCC1`: the inhibition is 29.4% (inactive).

For `CN(C(=O)CC1C(=O)NCCN1Cc1ccc2ccccc2c1)C1CCOCC1` (stereo not drawn), the inhibition was 29.6% (inactive). In the case of `COc1ccc(N2CCN(C(=O)COC(=O)c3cccc(S(=O)(=O)Nc4ccccc4OC)c3)CC2)cc1`, the inhibition is 19.1% (inactive).

Turning to `CCc1ccc(S(=O)(=O)N/N=C\c2ccc([N+](=O)[O-])o2)cc1`, the inhibition is 30.4% (inactive).

`O=S(=O)(/C=C/c1ccccc1)N1CCNCC1`: the inhibition was 7.28% (inactive). In the case of `Cc1onc(-c2ccccc2Cl)c1C(=O)N(Cc1ccc(N(C)C)cc1)C(C)C` it was 23.4% (inactive). For `COC(=O)C1CCN(C(=O)c2ccc3oc(Cc4ccc(Cl)cc4)nc3c2)CC1`, the inhibition was 14.5% (inactive). With `CC[C@H](C)C(=O)N[C@H]1CCCN1C(=O)/C=C/c1ccccc1` the figure was -0.774% (inactive); with `NC(=O)c1sc2nc3c(c(-c4ccccc4)c2c1N)CCC3`, 41.3% (active). For `ONC(=Nc1ccc(Cl)cc1)c1ccccc1Cl`, the inhibition was 42.6% (active). With `COc1cccc(CNc2nc3nc4c(c(=O)n3[nH]2)CCC4)c1` the figure was -3.51% (inactive). Regarding `COc1ccc(C2Nc3ccccc3C(=O)N2c2ccc(Cl)cc2)cc1Cn1cc([N+](=O)[O-])cn1` (stereo not drawn), the inhibition was 28% (inactive).

Take `CCOc1ccccc1Oc1cn[nH]c1-c1ccc(OC)cc1O`: the inhibition was -13% (inactive).

Regarding `O=C(/C=C/c1ccc(Cl)c([N+](=O)[O-])c1)c1cccnc1`, the inhibition was 46.1% (active).

The record behind these values is PubChem BioAssay AID463190 (Sanford-Burnham Center for Chemical Genomics, 2010).
